# Reference: PubChem BioAssay
# System: not listed separately
# Assay: mitochondrial membrane potential change in A549 cells, profiling panel, cell-based, JC-1 fluorescence, basal, 24 h, 100 nL (AID 1138);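 further: A549 lung adenocarcinoma cells under basal conditions with no added stimulus; test concentration not given here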
# Details: higher = more signal
row,Structure (SMILES),z-score
1,COC(=O)[C@H](C)NC(=O)CCC1CC(OC(=O)NCc2ccc3c(c2)OCO3)CC2(CCCC(COC(=O)NCCCN3CCCC3=O)O2)O1 (some centres undefined),-0.224
2,O=C(NN=C1C[C@@H](O)[C@@H](O)[C@@H]2[C@@H]3C(=O)N(Cc4ccc5c(c4)OCO5)C(=O)[C@@H]3CC[C@@H]12)OCc1ccccc1,-0.734
3,CCN1C(=O)[C@H]2[C@H]3[C@H](O)[C@H](O)CC(=NOCC[C@@H]4C=C[C@H](OC(C)=O)[C@@H](COC(C)=O)O4)[C@@H]3CC[C@H]2C1=O,-0.812
4,COC(=O)[C@H](C)NC(=O)CCC1CC(OC(=O)NCc2ccc3c(c2)OCO3)CC2(CCCC(COC(=O)NCCC(C)C)O2)O1 (some centres undefined),-0.822
5,CO[C@H]1COC(=O)CC=C[C@H](C)[C@H](OC)COC(=O)[C@@H](C)NC(=O)CC=C[C@@H]1C,-0.838
6,O=C1C=C[C@@H](O)[C@@H]2[C@@H]3C(=O)N(Cc4ccccc4)C(=O)[C@@H]3CC[C@@H]12,0.831
7,CCOC(=O)[C@H](Cc1ccccc1)NC(=O)CCC1CC(OC(=O)NCc2ccc3c(c2)OCO3)CC2(CCCC(COC(=O)NCCc3ccc(Cl)cc3)O2)O1 (some centres undefined),0.05
8,COc1ccc(-c2cnnc(CCCn3ccnc3-c3ccccc3)n2)cc1,0.787
9,CCOC(=O)NN=C1C[C@@H](O)[C@@H](O)[C@@H]2[C@@H]3C(=O)N(c4ccc(F)cc4F)C(=O)[C@@H]3CC[C@H]12,-0.778
10,C#CCCCON=C1C[C@@H](O)[C@@H](O)[C@@H]2[C@@H]3C(=O)N(CC)C(=O)[C@@H]3CC[C@H]12,-0.27
11,C[C@H]1CC[C@@H](C(=O)O)N[C@@H]1c1ccc(C#Cc2ccccc2)cc1,-2.02
12,COC(=O)[C@H](C)NC(=O)CCC1CC(OC(=O)NCc2cccc3ccccc23)CC2(CCCC(COC(=O)NCc3ccccc3)O2)O1 (some centres undefined),-0.139
13,CC(=O)OC[C@H]1O[C@H](CC=NOC[C@@H](O)[C@H]2O[C@@H]3OC(C)(C)O[C@@H]3[C@H]2O)C=C[C@@H]1OC(C)=O,-0.325

# System: Lefty1
# Assay: Lefty1 binders on small-molecule microarrays, primary screen, biochemical, small-molecule microarray, 635/667 nm fluorescence (AID 1139)
# Details: small-molecule microarray binding, fluorescence 635/667; higher = more signal
row,Structure (SMILES),composite z-score
1,COCC#Cc1ccc([C@@H]2N[C@H](C(=O)O)CC[C@H]2C)cc1,0.0859
2,C#CCCCON=C1[C@H]2CCn3c(=O)n([C@@H](CC)c4ccccc4)c(=O)n3[C@H]2[C@H](O)[C@@H]2O[C@H]12,0.368
3,O=C1CCCC=C1C(O)C1CCCCC1 (centres undefined),0.562
4,C[C@@H](c1ccccc1)N1C(=O)[C@H]2[C@H]3[C@H](O)[C@H](O)CC(=NOC[C@@H](O)COCc4ccco4)[C@H]3CC[C@H]2C1=O,1.05
5,CCOC(=O)[C@H](CC(C)C)NC(=O)CCC1CC(OC(=O)NCCc2ccc(F)cc2)CC2(CCCC(COC(=O)NCc3cccc4ccccc34)O2)O1 (some centres undefined),0.774
6,COC(=O)[C@H](C)NC(=O)CCC1CC(OC(=O)NCCc2ccc(F)cc2)CC2(CCCC(COC(=O)NCCc3ccccc3OC)O2)O1 (some centres undefined),0.554
7,CCOC(=O)CCN1C(=O)[C@H]2[C@H]3[C@H](O)[C@H](O)CC(=NOCC(C)C)[C@@H]3CC[C@H]2C1=O,0.929
8,CC[C@@H](c1ccccc1)n1c(=O)n2n(c1=O)[C@H]1[C@H](O)[C@@H]3O[C@@H]3C(=NOCc3ccccc3)[C@H]1CC2,0.65
9,COc1ccc(O[C@H]2C=C[C@@H](c3ccccc3)O[C@@H]2CON=C(C)CCN2CCCc3nc(C)c(C)cc32)cc1,0.408
10,COC(OC)[C@@H](C)[C@H](OC)[C@@H](C)[C@H](OC)c1ccccc1,0.253
11,CC(CCN1CCc2nc(-c3ccccc3)c(-c3ccccc3)cc2C1)=NO[C@@H](C)c1cc(-c2c(C)cc(C)cc2C)no1,-0.0591
12,CO[C@H]1COC(=O)CCC[C@H](C)[C@H](OC)COC(=O)CC=C[C@@H]1C,0.987
13,COC(=O)[C@H](CCSC)NC(=O)CC=C[C@@H](C)CO,1.6
14,C[C@H]1CC[C@@H](C(=O)O)N[C@@H]1c1cccc(N2CCCC2=O)c1,0.132
15,C#CCCCON=C1C[C@@H](O)[C@@H](O)[C@@H]2[C@@H]3C(=O)N([C@@H](C)c4ccccc4)C(=O)[C@@H]3CC[C@@H]12,-0.32
16,COC(=O)[C@H](C)NC(=O)CCC1CC(OC(=O)NCc2ccc3c(c2)OCO3)CC2(CCCC(COC(=O)NCc3ccccc3)O2)O1 (some centres undefined),0.827
17,CCOC(=O)CCN1C(=O)[C@H]2[C@H]3[C@H](O)[C@H](O)CC(=NNC(=O)OCC)[C@H]3CC[C@H]2C1=O,1.01
18,CC(C)(C)N1C(=O)[C@H]2[C@@H]3C(=CC[C@H]2C1=O)C(=O)[C@H]1O[C@H]1[C@H]3O,-0.0815

row,Structure (SMILES),composite z-score
1,O=C1[C@H]2[C@H]3[C@H](O)[C@H](O)CC(=NO[C@@H]4O[C@H](CO)[C@@H](O)[C@H](O)[C@H]4O)[C@@H]3CC[C@H]2C(=O)N1C1CCCCC1,0.578
2,COc1ccc(COC(=O)NN=C2C[C@@H](O)[C@@H](O)[C@@H]3[C@@H]4C(=O)N([C@@H](C)c5ccccc5)C(=O)[C@@H]4CC[C@@H]23)cc1,0.244
3,COc1ccc(COC(=O)NN=C2C[C@@H](O)[C@@H](O)[C@@H]3[C@@H]4C(=O)N(Cc5ccccc5)C(=O)[C@@H]4CC[C@@H]23)cc1,0.292
4,CC(C)[C@@H](OCc1ccccc1)[C@H](C)C=NO[C@@H](C)c1cn([C@H](CO)Cc2ccccc2)nn1,0.249
5,CCOC(=O)[C@H](Cc1ccccc1)NC(=O)CCC1CC(OC(=O)NCc2ccc3c(c2)OCO3)CC2(CCCC(COC(=O)NCCOc3ccccc3)O2)O1 (some centres undefined),1.2
6,COC(=O)[C@H](C)NC(=O)CCC1CC(OC(=O)NCc2ccc3c(c2)OCO3)CC2(CCCC(COC(=O)NCCCN3CCCC3=O)O2)O1 (some centres undefined),0.777
7,O=C(NN=C1C[C@@H](O)[C@@H](O)[C@@H]2[C@@H]3C(=O)N(Cc4ccc5c(c4)OCO5)C(=O)[C@@H]3CC[C@@H]12)OCc1ccccc1,-0.257
8,CCN1C(=O)[C@H]2[C@H]3[C@H](O)[C@H](O)CC(=NOCC[C@@H]4C=C[C@H](OC(C)=O)[C@@H](COC(C)=O)O4)[C@@H]3CC[C@H]2C1=O,0.298
9,COC(=O)[C@H](C)NC(=O)CCC1CC(OC(=O)NCc2ccc3c(c2)OCO3)CC2(CCCC(COC(=O)NCCC(C)C)O2)O1 (some centres undefined),1.25
10,CO[C@H]1COC(=O)CC=C[C@H](C)[C@H](OC)COC(=O)[C@@H](C)NC(=O)CC=C[C@@H]1C,1.52
11,O=C1C=C[C@@H](O)[C@@H]2[C@@H]3C(=O)N(Cc4ccccc4)C(=O)[C@@H]3CC[C@@H]12,0.314
12,CCOC(=O)[C@H](Cc1ccccc1)NC(=O)CCC1CC(OC(=O)NCc2ccc3c(c2)OCO3)CC2(CCCC(COC(=O)NCCc3ccc(Cl)cc3)O2)O1 (some centres undefined),1.03
13,COc1ccc(-c2cnnc(CCCn3ccnc3-c3ccccc3)n2)cc1,0.592
14,CCOC(=O)NN=C1C[C@@H](O)[C@@H](O)[C@@H]2[C@@H]3C(=O)N(c4ccc(F)cc4F)C(=O)[C@@H]3CC[C@H]12,0.449
15,C#CCCCON=C1C[C@@H](O)[C@@H](O)[C@@H]2[C@@H]3C(=O)N(CC)C(=O)[C@@H]3CC[C@H]12,0.162
16,C[C@H]1CC[C@@H](C(=O)O)N[C@@H]1c1ccc(C#Cc2ccccc2)cc1,0.608
17,COC(=O)[C@H](C)NC(=O)CCC1CC(OC(=O)NCc2cccc3ccccc23)CC2(CCCC(COC(=O)NCc3ccccc3)O2)O1 (some centres undefined),1.17
18,CC(=O)OC[C@H]1O[C@H](CC=NOC[C@@H](O)[C@H]2O[C@@H]3OC(C)(C)O[C@@H]3[C@H]2O)C=C[C@@H]1OC(C)=O,0.385
